# Data: PubChem BioAssay (NCATS)
# Inconclusive results are not listed. Activity calls are given as the source filed them. The call rests on the fitted dose curve; in most records, active means well fitted cell-killing curve with a large enough effect; inconclusive means small, poorly fitted or top-dose-only effect, or effect the other way; inactive means no such curve, though single readings can be large or run the other way. Starred links: 1 amine or outer side, 2 acyl side, 3 side chain; linkers in the order of their positions; H or OH if unused. Positions of bridges follow the written chain, without caps; N, C: chain ends. Non-standard residues stand in square brackets, D forms with d. Residues, ends and D or L forms follow the SMILES beside them. Chains are numbered I, II in the order given. Actinocin(9to1) = Cc1c2oc3c(C)ccc(C(=O)[*:1])c3nc-2c(C(=O)[*:2])c(N)c1=O; NMeV = CN[CH](C(=O)O)C(C)C; Sar = CNCC(=O)O
# Assay: Quantitative High-Throughput drug screen in 47 multiple myeloma cell lines against the NCATS MIPE library collection: OPM1_PLB cell viability assay (AID 1918989); further: nearly all actives have a fitted effect of over 40% in size
# Settings: CellTiter-Glo, 48 h; series mostly up to 45.8 µM
# Excerpt: PI: Beverly A. Mock Ph.D.
# Laboratory of Cancer Biology and Genetics,
# Center for Cancer Research, National Cancer Institute,
# National Institute of Health, Bethesda, Maryland
# Drug resistance and disease progression are common in multiple myeloma (MM) patients, underscoring the need for new therapeutic combinations. […] We hypothesized that effective combinations would reduce MYC expression and enhance p16 activity. […] These preclinical data identify potentially useful drug combinations for evaluation in drug-resistant MM and reveal potential mechanisms of combined drug sensitivity.
# Described herein is the primary MIPE qHTS used to cherrypick compounds. Validated compounds were then further tested for potential synergistic activiy.
# [1] Peat TJ, Gaikwad SM, Dubois W, Gyabaah-Kessie N, Zhang S, Gorjifard S, Phyo Z, Andres M, Hughitt VK, Simpson RM, Miller MA, Girvin AT, Taylor A, Williams D, D'Antonio N, Zhang Y, Rajagopalan A, Flietner E, Wilson K, Zhang X, Shinn P, Klumpp-Thomas C, McKnight C, Itkin Z, Chen L, Kazandijian D, Zhang J, Michalowski AM, Simmons JK, Keats J, Thomas CJ, Mock BA. Drug combinations identified by high-throughput screening promote cell cycle transition and upregulate Smad pathways in myeloma. Cancer Lett. 2023 Aug 1;568:216284. doi: 10.1016/j.canlet.2023.216284. Epub 2023 Jun 24. PMID: 37356470; PMCID: PMC10408729.
# SEQUENCE No. (e.g., 1, 2, 3, etc.); […] (e.g., Cells, Incubation, Reagent, etc.); VALUE and DESCRIPTION.
# 1; Cells; 5 uL; white, solid bottom 1536-well Greiner assay plate.
# 2; Compounds; 23 nL; Kalypsis pin tool (Wako USA) equipped with a 1536-well pin head to transfer to the assay plates.
# 3; Incubation; 48 hours; 37C incubation.
# 4; Reagent;5uL; CellTiter Glo (Promega).
# 5; Detector; 425V; Luminescence; Viewlux PerkinElmer.
# NOTES (numbers refer to Sequence numbers above)
# 1. The cell-based screening methods employed in this study were like those previously published. Briefly, the corresponding myeloma cell lines were screened in 1,536-well plates with 500 cells, 5-uL per well for inhibition of cell viability (assessed by measuring ATP levels with CellTiterGlo).
# 2. NCATS MIPE 4.0 library of approved and investigational drugs were added using the Kalypsis pin tool. Wells treated with DMSO only for 100% viability and media only for 0% viability were used as controls.
# 3. The assay plates were covered and incubated for 48 hours in a 37C, 5% CO2 incubator with controlled humidity.
# 4. After 48 hours, CellTilter-GloTM luminescent substrate mix (Promega) reagent was added to the assay plate and plates we incubated for 5 min at room temperature.
# 5. Signal was measured as median relative luminescence units on a ViewLux (PerkinElmer) multiplate reader.
# [1] Heske CM, Davis MI, Baumgart JT, Wilson K, Gormally MV, Chen L, Zhang X, Ceribelli M, Duveau DY, Guha R, Ferrer M, Arnaldez FI, Ji J, Tran HL, Zhang Y, Mendoza A, Helman LJ, Thomas CJ. Matrix Screen Identifies Synergistic Combination of PARP Inhibitors and Nicotinamide Phosphoribosyltransferase (NAMPT) Inhibitors in Ewing Sarcoma. Clin Cancer Res. 2017 Dec 1;23(23):7301-7311. doi: 10.1158/1078-0432.CCR-17-1121. Epub 2017 Sep 12. PMID: 28899971; PMCID: PMC6636827.
# Potency means the concentration at half of the fitted maximal effect.
SMILES,Potency,viability (% of control)
COc1cccc2c1C(=O)c1c(O)c3c(c(O)c1C2=O)C[C@@](O)(C(=O)CO)C[C@@H]3O[C@H]1C[C@H](N)[C@H](OC2CCCCO2)[C@H](C)O1 (stereo not given in full),16.6 µM (active),–
C[C@H](NCc1ccc2c(c1)nc(NC(=O)c1ccc(-c3cn[nH]c3)s1)n2CCc1ccccc1)C(C)(C)C,1.18 µM (active),–
COc1cc(OC)c(NC(=O)Nc2cc(C)on2)cc1Cl,inactive,–
c1cncc(CN2CCC(n3ncc4c(N5CCOCC5)nc(-c5ccc6[nH]ccc6c5)nc43)CC2)c1,2.64 µM (active),–
CC(C)(C)[C@H](NC(=O)c1ccc(N)c(Cl)c1)C(=O)N1CCC[C@@H]1C(=O)N[C@H](C#N)CC(=O)O,–,141% [at 3.51 µM] (inactive)
C[C@H](NC(=O)C(C#N)=Cc1cccc(Br)n1)c1ccccc1,2.09 µM (active),–
N#Cc1c(C2CCNCC2)cc(-c2c(O)cccc2OCC2CC2)nc1N,20.9 µM (active),–
NC1=N[C@H]2[C@H](CS[C@H]2CCCCC(=O)O)N1,inactive,–
Oc1ccc(-c2ccc(-c3cc(Nc4cccc(CNC5CC5)c4)n[nH]3)cc2)c(O)c1,1.05 µM (active),–
OCc1ccccc1O[C@@H]1O[C@H](CO)[C@H](O)[C@H](O)[C@H]1O,inactive,–
CNC(=O)c1ccc(Nc2cc(Nc3ccccc3S(=O)(=O)C(C)C)c3cc[nH]c3n2)nc1,1.66 µM (active),–
C=C1C(=O)O[C@H]2[C@@H]1CCC(C)=CCC[C@@]1(C)O[C@@H]21,4.69 µM (active),–
O=C1NC(O)CCN1[C@@H]1O[C@H](CO)[C@H](O)[C@H]1O (stereo not given in full),inactive,–
CC1(C)[C@H](O[C@H]2O[C@H](C(=O)O)[C@@H](O)[C@H](O)[C@H]2O[C@@H]2O[C@H](C(=O)O)[C@@H](O)[C@H](O)[C@H]2O)CC[C@@]2(C)[C@H]1CC[C@]1(C)[C@H]2C(=O)C=C2[C@H]3C[C@@](C)(C(=O)O)CC[C@]3(C)CC[C@]21C,inactive,–
Nc1nc(N)c2nc(-c3cccc(O)c3)c(-c3cccc(O)c3)nc2n1,9.35 µM (active),–
COc1ccc(S(=O)(=O)Nc2cc(-c3c(O)ccc4ccccc34)c(O)c3ccccc23)cc1,9.35 µM (active),–
CCCCCCCCCCCC(CC1OC(=O)C1CCCCCC)OC(=O)C(CC(C)C)NC=O (stereo not given),inactive,–
Cn1cc(C2=C(c3c4n(c5ccccc35)CCC(CN)C4)C(=O)NC2=O)c2ccccc21 (stereo not given),7.43 µM (active),–
CC(=O)OCC(=O)[C@@]12N=C(C)O[C@H]1C[C@H]1[C@@H]3CCC4=CC(=O)C=C[C@]4(C)[C@@H]3[C@@H](O)C[C@@]12C,inactive,–
CC(C)OC(=O)[C@H](C)N[P@](=O)(OC[C@H]1O[C@@H](n2ccc(=O)[nH]c2=O)[C@](C)(F)[C@H]1O)Oc1ccccc1,inactive,–

SMILES,Potency,viability (% of control)
COc1ccc(C[C@@H](C)[C@@H](C)Cc2ccc(OC)c(OC)c2)cc1OC,0.264 µM (active),–
COc1cc(C)c(Sc2cnc(NC(=O)c3ccc(CNC(C)C(C)(C)C)cc3)s2)cc1C(=O)N1CCN(C(C)=O)CC1 (stereo not given),16.6 µM (active),–
COC(=O)C1C2CC3c4[nH]c5cc(OC)ccc5c4CCN3CC2CC(OC(=O)c2cc(OC)c(OC)c(OC)c2)C1OC (stereo not given),23.5 µM (active),–
O=C1CSC(=O)N1C(CCc1ccncc1)COc1ccc(-c2cccc([N+](=O)[O-])c2)cc1 (stereo not given),16.6 µM (active),–
CCOC(=O)[C@H](CCc1ccccc1)N[C@@H](C)C(=O)N1[C@@H](C(=O)O)C[C@H]2CCC[C@@H]21,5.26 µM (active),–
CC(C)(O)Cn1c(NC(=O)c2ccc(-c3cn[nH]c3)s2)nc2cc(CN3CCOCC3)ccc21,0.743 µM (active),–
"Cc1c2oc3c(C)ccc(C(=O)NC4C(=O)NC(C(C)C)C(=O)N5CCCC5C(=O)N(C)CC(=O)N(C)C(C(C)C)C(=O)OC4C)c3nc-2c(C(=O)NC2C(=O)NC(C(C)C)C(=O)N3CCCC3C(=O)N(C)CC(=O)N(C)C(C(C)C)C(=O)OC2C)c(N)c1=O (stereo not given) (I: TVP[Sar][NMeV] / II: TVP[Sar][NMeV]; ester I:1-I:C, II:1-II:C; linker I:N-II:N via Actinocin(9to1); configuration not given here)",inactive,–
Cc1cc(-c2nnc3n2CCCCC3)c(C)n1-c1ccccc1,inactive,–
CCc1nc(-c2cccc(C)c2)c(-c2ccnc(NC(=O)c3ccccc3)c2)s1,13.2 µM (active),–
CCNC(=O)Nc1ccc(-c2nc3c(c(N4CCOC[C@H]4C)n2)CCN(C2COC2)C3)cc1,1.18 µM (active),–
CC[C@H](CC[C@@H](C)[C@H]1CC[C@H]2[C@@H]3CC=C4C[C@@H](O)CC[C@]4(C)[C@@H]3CC[C@]12C)C(C)C,inactive,–
C=Cc1c(C)c2cc3nc(cc4[nH]c(cc5nc(cc1[nH]2)C(C)=C5CCC(=O)O)c(CCC(=O)OC)c4C)[C@@]1(C)C3=CC=C(C(=O)OC)[C@H]1C(=O)OC,0.372 µM (active),–
CC(C)C[C@H](NC(=O)[C@@H](NC(=O)c1cccc(-c2ccccc2)n1)[C@@H](C)O)B(O)O,0.0132 µM (active),–
CC(C)(N)c1ccc(-c2nc3ccccc3nc2-c2ccccc2)cc1,5.9 µM (active),–
CC(=O)NC(CS)C(=O)O (stereo not given),inactive,–
N#Cc1ccc(COC[C@H]2O[C@@H](n3c(NCc4ccc(Cl)c(Cl)c4)nc4c(N)ncnc43)[C@@H](O)[C@@H]2O)cc1,5.26 µM (active),–
C=CC(=O)Nc1cccc(Nc2nc(NC3CCC(N(C)C)CC3)nc3c2ncn3C(C)C)c1 (stereo not given),0.469 µM (active),–
COc1ccc(C(C)=O)c(O)c1,inactive,–
CN(C)c1ccc2cc(C(=O)N[C@@H](CCCN=C(N)CCl)C(=O)NCc3ccccc3)ccc2c1,7.43 µM (active),–
CC[C@@]1([C@@H]2O[C@@H]([C@H]3O[C@@](O)(CO)[C@H](C)C[C@H]3C)C[C@H]2C)CC[C@H]([C@]2(C)CC[C@]3(C[C@H](O)[C@@H](C)[C@@H]([C@@H](C)[C@@H](OC)[C@H](C)C(=O)O)O3)O2)O1,0.162 µM (active),–
